Hits are enriched below; roughly 5.4% of the tested compounds scored in any of these assays.
Vaccinia Venus: vaccinia inhibition (Venus reporter); Vaccinia virus Venus reporter expression, fluorescence; Potency, µM (titrated, usually from 36.5 µM), usual class: inhibitors; 330,000 tested, 0.46% active; calls by dose curve; tested in A549 cells; note: nearly all actives have a fitted effect of over 30% in size
Sm TGR inh: blocks Schistosoma mansoni thioredoxin glutathione reductase; purified TGR, DTNB reduction, TNB absorbance 405 nm; 360,000 tested, 3% active; AID 485364; Potency, µM (highest dose often 114 µM), most hits filed as inhibitors; Q962Y6; active = well fitted inhibition curve with a large enough effect; inconclusive = small, poorly fitted or top-dose-only effect; inactive = no such curve, though single readings can be large or run the other way; note: nearly all actives have a fitted effect of over 60% in size
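Kinetic colorimetric format: TGR-catalysed, NADPH-driven DTNB reduction monitored via TNB absorbance. Enzyme dispensed at 20 nM; compound exposure 15 min at room temperature before reaction start.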
Lassa entry inh: blocks Lassa virus binding to or entry into cells; Potency, µM (top dose mostly 37.9 µM), usual class: inhibitors; Lassa virus pseudotype entry inhibition, cell reporter; AID 540256; 300,000 tested, 1.2% active; calls by dose curve; tested in HEK293 cells; note: nearly all actives have a fitted effect of over 50% in size
Marburg entry inh: inhibitors of Marburg virus binding or cell entry; Marburg virus pseudotyped entry inhibition, cell reporter; Potency, µM (doses to about 37.8 µM), usual class: inhibitors; 300,000 tested, 1.8% active; AID 540276; calls by dose curve; tested in HEK293 cells
VACV mCherry inh: inhibitors of vaccinia virus infection (mCherry reporter signal) | Vaccinia virus mCherry reporter infection, fluorescence | Potency, µM (top dose mostly 36.5 µM), actives largely listed as inhibitors | 310,000 tested, 0.63% active; calls by dose curve; tested in A549 cells; note: nearly all actives have a fitted effect of over 35% in size
FMDV inh: antivirals against foot and mouth disease virus; FMDV antiviral cell-based qHTS; Potency, µM (doses to about 57.9 µM), most hits filed as inhibitors; 410,000 tested, 1.2% active; AID 1159524; calls by dose curve; tested in HEK293T cells; note: read-out not given here; nearly all actives have a fitted effect of over 45% in size
Each line names hits and unclear results; the compound was inactive in the other large screens.

CSc1ncc(C(=O)N2CCN(c3cccc(C(F)(F)F)c3)CC2)c(C)n1	none (no result: Marburg entry inh)
Cc1ccsc1C1Cc2c(C(=O)NCc3cccnc3)c(=O)cc(C)n2-c2ccccc2S1 (centres undefined)	none (no result: Sm TGR inh, Lassa entry inh, Marburg entry inh)
COc1ccc(Br)cc1CNC(=O)c1cc(=O)[nH]c2ccc(S(=O)(=O)N3CCCCC3)cc12	none (no result: Marburg entry inh)
COc1cc(OC)c(OC)cc1CN1CCCC(c2[nH]ncc2-c2cccc(C(F)(F)F)c2)C1 (centres undefined)	none (no result: Sm TGR inh, Lassa entry inh, Marburg entry inh)
COC(=O)c1ccc(CS(=O)(=O)c2ccc(C)cc2)o1	Sm TGR inh 11µM (no result: Vaccinia Venus, Lassa entry inh, Marburg entry inh, VACV mCherry inh)
Nc1ccc(S(=O)(=O)N2CCOCC2)cc1	none (no result: Sm TGR inh, Lassa entry inh, Marburg entry inh, FMDV inh)
Cc1ccc(CCNC(=O)c2ccc(CSCc3ccccc3C)o2)cc1	none (no result: Marburg entry inh)
c1coc(CNc2nc[n+]3c4c2ncn4CC3)c1	none (no result: Sm TGR inh, Lassa entry inh, Marburg entry inh, FMDV inh)
COc1cccc(-n2c(O)c(C=NCc3ccc4c(c3)OCO4)c(=O)[nH]c2=O)c1	none (no result: Vaccinia Venus, VACV mCherry inh)
O=C1[C@@H]2[C@H](ON(c3ccccc3)[C@H]2c2ccncc2)C(=O)N1c1ccccc1	none (no result: Vaccinia Venus, Sm TGR inh, Lassa entry inh, VACV mCherry inh, FMDV inh)
CNC(=O)C1CCC(Cn2c(=O)c3sccc3n(CC(=O)N3CCC(C)CC3)c2=O)CC1 (centres undefined)	none (no result: Marburg entry inh)
CCOC(=O)C1CCCN(C(=O)c2ccc(CS(=O)(=O)Cc3ccccc3C)o2)C1 (centres undefined)	Sm TGR inh 28.2µM, Marburg entry inh inconclusive
NC(=O)c1ccsc1NC(=O)COC(=O)Cc1ccccc1	FMDV inh inconclusive (no result: Vaccinia Venus, Lassa entry inh, Marburg entry inh, VACV mCherry inh)
CCN1CCCC1CNC(=O)c1ccc(Sc2ccccc2Cl)c([N+](=O)[O-])c1 (centres undefined)	Marburg entry inh inconclusive
Cc1ccc(C)c(NC(=O)c2ccccc2NS(=O)(=O)c2cc([N+](=O)[O-])ccc2C)c1	Lassa entry inh inconclusive, Marburg entry inh 4.1µM, FMDV inh inconclusive (no result: Vaccinia Venus, VACV mCherry inh)
Cc1ccccc1-n1nc2c(c1NC(=O)CCCl)CSC2	Sm TGR inh 18µM (no result: Vaccinia Venus, Lassa entry inh, Marburg entry inh, VACV mCherry inh)
O=C(NNC(=S)NCc1ccccc1)c1ccc2c(c1)OCO2	none
O=C(Nc1ccc(F)cc1F)N1CCCN(c2ccc([N+](=O)[O-])cn2)CC1	FMDV inh inconclusive
Cc1cc(Cl)ccc1OCCCC(=O)N1CCN(C(=O)c2ccco2)CC1	Sm TGR inh 50µM, Marburg entry inh inconclusive (no result: Vaccinia Venus, VACV mCherry inh)
Cc1ccc(NC(=O)c2ccc([N+](=O)[O-])o2)cc1S(=O)(=O)N1CCOCC1	Vaccinia Venus inconclusive, Sm TGR inh 14.1µM, Lassa entry inh inconclusive, Marburg entry inh inconclusive, VACV mCherry inh inconclusive
C#CCOCCOCCOCCNc1nc(N2CCN(C(=O)[C@H](Cc3ccc(O)cc3)n3cc([C@@H](N)CC(C)C)nn3)CC2)nc(N2CCN(C(=O)[C@H](Cc3ccc(O)cc3)n3cc([C@@H](N)CC(C)C)nn3)CC2)n1	Sm TGR inh 17.8µM (no result: Vaccinia Venus, Lassa entry inh, Marburg entry inh, VACV mCherry inh, FMDV inh)
CCOC(=O)c1c(-c2ccccc2)csc1NC(=O)CSc1nc(C)cc(C)n1	Lassa entry inh inconclusive, Marburg entry inh inconclusive, FMDV inh inconclusive
COc1ccc(CC(=O)OCCc2cc3cc(OC)c(OC)cc3c(=O)o2)cc1	Sm TGR inh 7.1µM (no result: Lassa entry inh, Marburg entry inh)
COc1ccc(/C=C(/NC(=O)c2ccco2)C(=O)N2CCc3ccccc32)cc1OC	Lassa entry inh 7.9µM
C=CCn1c(SCc2csc(C)n2)nc2sc3c(c2c1=O)CCCC3	Lassa entry inh 5µM, Marburg entry inh inconclusive, FMDV inh inconclusive
CC(=O)Nc1cccc(NC(=O)CSc2ccc(-c3ccco3)nn2)c1	Sm TGR inh 14.1µM (no result: Vaccinia Venus, Lassa entry inh, Marburg entry inh, VACV mCherry inh)
Cc1cc(C)c(C#N)c(SCc2nc3ccccc3c(=O)[nH]2)n1	Lassa entry inh 3.2µM, Marburg entry inh 1.1µM
Cc1cc(Br)ccc1NC(=O)c1cc2c(=O)n(C)c3cc(Cl)ccc3c2s1	none
COc1ccc2c(c1)-c1nc(NC(=O)c3cc(Cl)ccc3OC)sc1CC2	Vaccinia Venus 10µM, VACV mCherry inh 10µM
CCOc1ccc(NC(=O)/C=C\C(=O)N(c2ccc(C(C)C)cc2)C(C(=O)NCc2ccco2)c2ccc(F)cc2)cc1 (centres undefined)	Vaccinia Venus inconclusive, Sm TGR inh 56.2µM (no result: Marburg entry inh)
NC(=S)N=Nc1c(O)[nH]c2cc(F)c(F)cc12	Vaccinia Venus 2.2µM, VACV mCherry inh 3.2µM
CCn1c(CCl)nc2cc(S(=O)(=O)N3CCOCC3)ccc21	Lassa entry inh inconclusive, VACV mCherry inh inconclusive, FMDV inh 28µM (no result: Sm TGR inh)
CCn1c(SCC(=O)c2ccc(F)cc2)nnc1-c1ccoc1C	Sm TGR inh 39.8µM
CC1CCCC(C)N1C(=O)c1ccc2c(c1)S(=O)(=O)c1ccccc1C2=O (centres undefined)	Lassa entry inh inconclusive
